Laboratory results taken from paper PMC7819943, “Rice protein-binding microarrays: a tool to detect cis-acting elements near promoter regions in rice”.
In all, about 68,000 sequences were measured (“fluorescence intensity (a.u.)”: median about 9,100, highest 2% from about 16,000 on). Shown is part of a subset that was picked to be rich in the highest values.

target: OsWRKY34 (Oryza sativa, UniProt Q0JBA9 1-250); assay: protein-binding microarray (RPBM); PBS, 2% BSA, 51.3 ng/ul salmon testes DNA, 50 uM zinc acetate, 200 nM TF, 25 C, 1 h; high values mean tight binding; conditions: protein: recombinant; tags: N-terminal polyhistidine and DsRed monomer fusion (pET32a); label: CyDye5-dUTP incorporated in the synthesized complementary strand; 3' TTTTT single-stranded linker to array surface; dsDNA, one strand shown
Outline: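 The binding signal for each feature is its fluorescence intensity in arbitrary units. An Axon 4000B scanner was used to read a custom Agilent array that had been made double-stranded with Cy5-dUTP primer extension, blocked with 2% BSA, incubated at 25 °C for 1 h with 200 nM protein in PBS, 2% BSA, salmon testes DNA and 50 µM zinc acetate, and washed. The protein was an N-terminal polyhistidine–DsRed transcription factor fusion from E. coli BL21-CodonPlus, purified on Ni–NTA.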

Sequence of OsWRKY34 (Q0JBA9 entry or part of it): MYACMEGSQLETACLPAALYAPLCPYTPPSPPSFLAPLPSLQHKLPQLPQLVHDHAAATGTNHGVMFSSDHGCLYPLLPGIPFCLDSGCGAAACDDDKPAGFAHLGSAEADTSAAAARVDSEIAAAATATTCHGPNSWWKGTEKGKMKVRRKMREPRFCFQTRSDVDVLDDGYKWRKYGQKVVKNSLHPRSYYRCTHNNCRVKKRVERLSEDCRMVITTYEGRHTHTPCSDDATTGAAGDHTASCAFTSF

| Sequence | binding signal |
| --- | --- |
| CTCCACTGCTCTGATGCTCTCTCTCTCTCTCTCTTCACGCCGGAGTCACCTAGTGCAG | 10800 fluorescence intensity (a.u.) |
| CTAGGGTTAGGGGTTTGGGTGGGGAAATTTTCACGAGGGACGGAGTCACCTAGTGCAG | 14600 fluorescence intensity (a.u.) |
| TTCCTCCATCCATTTTGTCAACTCCTCTCCGCTTTTCATCCGGAGTCACCTAGTGCAG | 9640 fluorescence intensity (a.u.) |
| ATGAGGGGTCGGGGTTGGGCGGCGTGGGCACGGGCTCGAGCGGAGTCACCTAGTGCAG | 13000 fluorescence intensity (a.u.) |
| CCGATTCCCTGCCGCATCTGCCCGTTGCCCTCGCGCCCGGCGGAGTCACCTAGTGCAG | 8880 fluorescence intensity (a.u.) |
| TCAAAATGTTTAACGCCGTTGACTTTTTAGCACATTTTTGCGGAGTCACCTAGTGCAG | 33000 fluorescence intensity (a.u.) |
| TGGGGATGGCGGAGGTTAGCGGCGCGCTTTTTTTTCTATTCGGAGTCACCTAGTGCAG | 14500 fluorescence intensity (a.u.) |
| CTAGATTTTTTGGTGACATTTTTTAGTTGGTGTGCACGTGCGGAGTCACCTAGTGCAG | 10200 fluorescence intensity (a.u.) |
| TTTCGACTAACGTTTGACCATTCGTTTTATTCAAAATTTTCGGAGTCACCTAGTGCAG | 8880 fluorescence intensity (a.u.) |
| AGTCAAATTTGTTTTTTTTCGTTGCAACTTGTATAATTTACGGAGTCACCTAGTGCAG | 9430 fluorescence intensity (a.u.) |
| TGTCAGCCTCGTCCGGCTTCATCCCGTTGCGTCCCATTTTCGGAGTCACCTAGTGCAG | 17600 fluorescence intensity (a.u.) |
| GCCGCCATCGTTCCTGTTCGCCGCCCGTTGTCCTTCCAATCGGAGTCACCTAGTGCAG | 13000 fluorescence intensity (a.u.) |
| CGGGAGGAGGGAGGTTGTTTCGTCTGGGGTTTGATTGGGACGGAGTCACCTAGTGCAG | 18200 fluorescence intensity (a.u.) |
| CCCCAAAATACTCGACGCTGAACTTTCCCATCAGCTAGTACGGAGTCACCTAGTGCAG | 8280 fluorescence intensity (a.u.) |
| ATTCTGTATTTATTGTTTGCTGCATTCAGTTTGATTGGTTCGGAGTCACCTAGTGCAG | 13900 fluorescence intensity (a.u.) |
| CTTTTGTGCTCATCTGAACTTCTGAAGTATCATAAAGAAGCGGAGTCACCTAGTGCAG | 31400 fluorescence intensity (a.u.) |
| TTCGGGTTCAATTTCAGGTTCAGTCGCTTGCTTGGTGCTTCGGAGTCACCTAGTGCAG | 8960 fluorescence intensity (a.u.) |
| CTTTGGCTTCTTGCCTACCGCGTTCTTGGTGATCGTTGGTCGGAGTCACCTAGTGCAG | 8270 fluorescence intensity (a.u.) |
| CAGTATCTTACTTCTCAGCTGCTCAATCATCAGCTGCCACCGGAGTCACCTAGTGCAG | 9310 fluorescence intensity (a.u.) |
| AGAGCTTAATTTGGTATGTGTGTGTATATATATATATATACGGAGTCACCTAGTGCAG | 8150 fluorescence intensity (a.u.) |
| TTCGAGCACATCTACTTCGCGCTCCCAAACTCCGTGGTGTCGGAGTCACCTAGTGCAG | 8080 fluorescence intensity (a.u.) |
| ATACACACTTCAGTCACTCGGTAGGCCACTCCGTACGGCACGGAGTCACCTAGTGCAG | 8510 fluorescence intensity (a.u.) |
| TCCTCTCCCACCAATCCTTTGATCCATTCATCCCAACTTCCGGAGTCACCTAGTGCAG | 9340 fluorescence intensity (a.u.) |
| TTGACACTGTTGACTTTTTAATATATGTTTGACTGTTCGTCGGAGTCACCTAGTGCAG | 20400 fluorescence intensity (a.u.) |
| TGGCCGCGGCTGCTGCTGAGTGTGGTGGTGGTGGGAGGCACGGAGTCACCTAGTGCAG | 8880 fluorescence intensity (a.u.) |
| ATTTTTTTCGGTTTGGTTGATTTTATTGAGTTACATTTACCGGAGTCACCTAGTGCAG | 10900 fluorescence intensity (a.u.) |
| CTTCTCCCATGCGCCGCCGCAATCTCATCTCTCTGTTTTTCGGAGTCACCTAGTGCAG | 9220 fluorescence intensity (a.u.) |
| TTTACAATGGTATCTATGTGTTGTTTTTGTGTGTGTGTGTCGGAGTCACCTAGTGCAG | 10100 fluorescence intensity (a.u.) |

| Sequence | binding signal |
| --- | --- |
| CTAGATTCGTTTTTTATGGGGTGGAGGGAGTACATGCCTTCGGAGTCACCTAGTGCAG | 12800 fluorescence intensity (a.u.) |
| CTATAATTATTTGTCGACTAAATCTGCCTTTCATCTTTCTCGGAGTCACCTAGTGCAG | 8160 fluorescence intensity (a.u.) |
| CTCGCGCGTGCCCGCCTCTGCTGTTCTTTCTCTCGCCCTCCGGAGTCACCTAGTGCAG | 11400 fluorescence intensity (a.u.) |
| TTAGTAGTATATCGTCACCAATTATTGTAGTTAGCTCCACCGGAGTCACCTAGTGCAG | 9580 fluorescence intensity (a.u.) |
| AATGGATATCAGGATATGAAGCTCAAAGTTATCGGTTATTCGGAGTCACCTAGTGCAG | 8240 fluorescence intensity (a.u.) |
| ACTACTCACTCTTCATTGCTTTTTTTTTTCTCTCTCTAGCCGGAGTCACCTAGTGCAG | 9600 fluorescence intensity (a.u.) |
| CCCCATCAACCTCCTCTTCTTCTTCGCCTCGTCTCGTCTTCGGAGTCACCTAGTGCAG | 9670 fluorescence intensity (a.u.) |
| CTCCATCCTAAAATGTTTGACGCCGTTGACTTTTTTAAATCGGAGTCACCTAGTGCAG | 24500 fluorescence intensity (a.u.) |
| CGGTTTTGACGGACGTGGTGCCCACGTGGCTAGTTTGACTCGGAGTCACCTAGTGCAG | 8980 fluorescence intensity (a.u.) |
| CGTTGATTTGGTTTGGGTTAGTTATGGGTTTGATTTTTTTCGGAGTCACCTAGTGCAG | 20600 fluorescence intensity (a.u.) |
| AAACATGTTTAAAAAAGTCAACGGCGTCAAACATTTAGGGCGGAGTCACCTAGTGCAG | 13800 fluorescence intensity (a.u.) |
| ACCACCACCCTGATGGATCTTGGCTCTAGCTCCTGGTTTTCGGAGTCACCTAGTGCAG | 8110 fluorescence intensity (a.u.) |
| GGAAAAAGAACAATCTGCGACCAACCTCTTTTTTCTATCCCGGAGTCACCTAGTGCAG | 8980 fluorescence intensity (a.u.) |
| TCAACTGTACTGTACTCCACTCGCCGCACACACTGACACACGGAGTCACCTAGTGCAG | 11200 fluorescence intensity (a.u.) |
| CGTGGTGGTGGTAGGGGAGGGGATGGATGATATGGCGTGACGGAGTCACCTAGTGCAG | 22400 fluorescence intensity (a.u.) |
| TGCCGTGGGATGGGGTTGCGGGAGGAGGAGGGTGCTACTACGGAGTCACCTAGTGCAG | 17000 fluorescence intensity (a.u.) |
| GACGCTGTTGACTTTTTCTCACATGTTTGACCATTCGTCTCGGAGTCACCTAGTGCAG | 28900 fluorescence intensity (a.u.) |
| CGTGGGGTGGGATCGGAAGCAGTGGAGTTGTTTTTATTATCGGAGTCACCTAGTGCAG | 16500 fluorescence intensity (a.u.) |
| CTCTCTCTCTCTCTCTCTCTCTCTCTCGATGCCGACGCTTCGGAGTCACCTAGTGCAG | 11000 fluorescence intensity (a.u.) |
| GTTTGGCCATGGTGCCGTCGTTGTCTCGTTGATGCTTAGTCGGAGTCACCTAGTGCAG | 10700 fluorescence intensity (a.u.) |
| AATGTTTGATACCGTTGACTTTTTAGTACGTGTTTGATCACGGAGTCACCTAGTGCAG | 32600 fluorescence intensity (a.u.) |
| CAGTTGGCCTGTTTGTTTGTTGGTTGTGATTAATCTGTGACGGAGTCACCTAGTGCAG | 18800 fluorescence intensity (a.u.) |
| ATCCATGGGCCTCGTTGGTTATAGCCTGTGTGCATCAACACGGAGTCACCTAGTGCAG | 8230 fluorescence intensity (a.u.) |
| TGCACCTGGCCGCGTTGACCGTTCGAAATGTATATATTCCCGGAGTCACCTAGTGCAG | 19600 fluorescence intensity (a.u.) |
| CTACTAGTACAGGCTATATCGCTTACTCCCTTTGTCCTAACGGAGTCACCTAGTGCAG | 8420 fluorescence intensity (a.u.) |
| CTAACATTCCCTATGCGGAAACACACACATTCATGCACACCGGAGTCACCTAGTGCAG | 8860 fluorescence intensity (a.u.) |
| GGTTTTGTGATTTTGACACCCATTCAGGTTCGTTGTTTTTCGGAGTCACCTAGTGCAG | 11900 fluorescence intensity (a.u.) |
